PubChem BioAssay AID624331 (National Center for Advancing Translational Sciences (NCATS), 2012)
Inconclusive results are not listed. The source made the active and inactive calls. Calls follow the shape of the dose curve; as a rule, active = well fitted activation curve with a large enough effect; inconclusive = small, poorly fitted or top-dose-only effect; inactive = no such curve, though single readings can be large or run the other way.

Assay: qHTS assay for re-activators of p53 using a Luc reporter: Hit Validation with no p53 Expressed; as to activity change, positive = activation: 0% is about no effect
Settings: p53-null cells, luciferase reporter counter-screen; series mostly up to 46.1 µM; activity change, positive = activation: at the top concentration
How it was run: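 Without p53 expression, cells (1000/well, Opti-MEM + 10% FBS) were exposed 24 h at 37 deg C to compounds in a 1:5 series from 10 mM stock (top 46.1 µM in well). Luminescent signal read 10 min after Amplite addition; actives flag unspecific activation.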
Potency is read from the fitted curve at half-maximal effect.

SMILES | activity change, positive = activation | Potency
CC(C)/C=C1\CC/C(=C\c2ccc(N(C)C)cc2)C1=O | 14.4% (inactive) | 
CCOC(=O)c1c(NC(=O)C2COc3ccccc3O2)sc2c1CCN(Cc1ccccc1)C2 (centres undefined) | 7.72% (inactive) | 
Nc1nonc1-n1nnc(C(=O)N/N=C/c2ccc(Br)cc2)c1CSC1=NCCS1 | -5.67% (inactive) | 
NC(=O)c1cc(Cl)ccc1OCC(=O)Nc1ccc2c(c1)OCO2 | 58.5% (inactive) | 
CN(c1ccc(C(=O)COC(=O)C2CC2)cc1)S(C)(=O)=O | -4.32% (inactive) | 
C/C(=N\NS(=O)(=O)c1ccc(Cl)cc1)c1ccc(NC(=O)c2ccco2)cc1 | -9.33% (inactive) | 
CCN(CC)C(=O)CNC(=S)N(CCCN1CCOCC1)Cc1cccs1 | 0.343% (inactive) | 
CC(C)C(=O)NC(c1cccs1)c1cc([N+](=O)[O-])c2cccnc2c1O (centres undefined) | -6.46% (inactive) | 
N#C/C(=C\c1ccccc1[N+](=O)[O-])c1nc(C2CC2)cs1 |  | 11.6 µM (active)
Cc1ccc(NC(=O)Nc2ccccc2)c(Br)c1 | -27.1% (inactive) | 
CN1CCN(C2=C(Cl)C(=O)N(Cc3ccccc3)C2=O)CC1 | -21.3% (inactive) | 
COC(=O)c1ccc(CSc2nnc(-c3c[nH]c4ccccc34)n2-c2ccccc2)cc1 | 5.8% (inactive) | 
O=C(CNc1ccccc1)N/N=C/c1c[nH]c2ccccc12 | -48.1% (inactive) | 
Cc1cccc(NC(=O)Nc2ccc(C)cc2Br)c1 | 6.7% (inactive) | 
Cc1ccc(-c2nc3ccccc3o2)cc1NC(=O)c1ccc2c(c1)OCO2 | 13.8% (inactive) | 
COc1cc(C2NC(=S)NC(O)(C(F)(F)F)C2C(=O)c2cccs2)cc(OC)c1O (centres undefined) | 5.29% (inactive) | 
N#Cc1cccc(N=Cc2c(O)ccc3ccccc23)c1 | 16.7% (inactive) | 
CCN1CCN(Cc2ccc(NC(=O)Nc3ccccc3)cc2)CC1 | -19.7% (inactive) | 
O=C(CCC1CCCC1)Nc1ccc(Br)cn1 | 74.3% (inactive) | 
Oc1[nH]c2ccccc2c1C=Nc1ccc2c(c1)OCCO2 | 36.1% (inactive) | 

SMILES | activity change, positive = activation | Potency
CCOC(=O)N1CCN(S(=O)(=O)c2ccc(C(=O)NNc3nc4cc(C)cc(C)c4s3)cc2)CC1 | -4.06% (inactive) | 
C/C(=C\COc1ccc2ccc(=O)oc2c1)CC[C@@H](O)C(C)(C)O | -28.7% (inactive) | 
O=c1[nH]c(N/N=C/c2ccc(O)cc2)nc2ccccc12 | -0.234% (inactive) | 
CC(C)CCn1cnc2c(sc3nc4c(cc32)CSC(C)(C)C4)c1=O | 33% (inactive) | 
O=C(COC(=O)C12CC3CC(CC(O)(C3)C1)C2)Nc1ccc(Br)cc1F | 59.9% (inactive) | 
CCCCC(=O)N1CCCC(C)C1 (centres undefined) | 20.3% (inactive) | 
C1=C(CCNc2ncnc3nc[nH]c23)CCCC1 | 52.6% (inactive) | 
O=C(Cc1ccccc1)Nc1ccc(NC(=O)c2cccnc2)cc1 | -13.4% (inactive) | 
C(=C\c1nc(-c2ccccc2)no1)/c1ccccc1 | 21.9% (inactive) | 
O=C(CSc1nnc(-c2ccc(O)cc2)o1)N1CCOCC1 | 88.1% (inactive) | 
COc1ccc(/C(C)=N/Nc2nccnc2Cl)cc1 | -19.3% (inactive) | 
COc1ccc(CNC(=O)NC2CCCCC2)cc1 | 24.1% (inactive) | 
C/C(=N\NC(=O)c1cc(C)nc2ccccc12)c1ccccn1 | -10.9% (inactive) | 
CC(C)c1ccc2oc(-c3ccc(N)cc3)nc2c1 | -8.62% (inactive) | 
COc1ccc(N2CCN(CC(=O)Nc3ccc(C)cc3)CC2)cc1 | -7.99% (inactive) | 
CC1(C)Oc2ccc(NC(=O)C3COc4ccccc4O3)cc2O1 (centres undefined) | 18% (inactive) | 
C#CCn1c(=NC(=O)c2cccs2)sc2cccc(OCC)c21 | -22.2% (inactive) | 
Cc1nnc2n(c1=O)N=C(c1ccc(Cl)cc1)CS2 | 32.4% (inactive) | 
O=C(Nc1cccnc1)Nc1ccc(Br)cc1Cl | -23.6% (inactive) | 
